hgDAF-12 ag: H. glycines DAF-12 receptor agonists, primary screen, cell-based, luminescence, HEK293, GAL4 fusion, UAS-luciferase. HEK293 GAL4-hgDAF12 UAS-luciferase reporter, agonist luminescence; normalized to butyrate control. activation, % at 6.8 µM. hit rate 1.8% among 370,000. AID 687014, 2013. Nuclear hormone receptor DAF-12 (Heterodera glycines), GAL4 fusion;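 active = activation above a cutoff set at the mean of all screened compounds plus 3 SD, cut at about 10% in these data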;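 note: 0% = DMSO wells and 100% = sodium butyrate wells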
hcDAF12 agonist: H. contortus DAF-12 nuclear receptor activators, primary screen, cell-based, luminescence, HEK293, lit1-tk-luc reporter. HEK293 hcDAF-12 lit1-tk-luc reporter; 0% DMSO, 100% Δ7-dafachronic acid. activation, % at 6.8 µM. hit rate 1.4% among 370,000;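 active = activation above the mean of all tested compounds plus 3 SD, cut at about 5.5% in these data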;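 note: 100% = response to 3 µM Δ7-dafachronic acid high control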
DAX1 inh-1: DAX1 (NR0B1) inhibitors on StAR promoter, primary screen, cell-based, luminescence, SF-1 (NR5A1), full-length DAX-1; HEK293T StAR-luciferase reporter, SF-1/DAX-1 repression relief; inhibition, % at 6.8 µM; hit rate 1.1% among 370,000;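 active = inhibition above the mean over all tested compounds plus 3 SD, cut at about 3.6% in these data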;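 note: 0% = DAX-1 cells with DMSO and 100% = cells lacking DAX-1 with DMSO; higher inhibition means more luminescence from relief of DAX-1 repression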
ssDAF12 agonist: S. stercoralis DAF-12 nuclear receptor activators, primary screen, cell-based, luminescence, HEK293, GRIP1 co-expression, lit1-tk-luc; Nuclear hormone receptor DAF-12 (Strongyloides stercoralis); HEK293 ssDAF-12/GRIP1 lit1-tk-luc reporter; % of 3 µM dafachronic acid response; activation, % at 6.8 µM; hit rate 1% among 370,000; AID 652126, 2013;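 active = activation above the mean over all tested compounds plus 3 SD, cut at about 0.9% in these data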;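 note: 0% = DMSO-only wells and 100% = 3 µM delta7-dafachronic acid wells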
DAX1 inh-2: DAX1 (NR0B1) inhibitors, primary screen, cell-based, HEK293, Gal4-DAX1, luciferase luminescence. inhibition, % at 6.75 µM. Nuclear receptor subfamily 0 group B member 1 (Homo sapiens), P51843. AID 504766, 2011. HEK293 Gal4-DAX1 luciferase reporter. hit rate 0.99% among 340,000;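 active = inhibition above the mean over all tested compounds plus 3 SD, cut at about 4.2% in these data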;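 note: 0% = DAX1-transfected cells with DMSO and 100% = empty-vector control cells with DMSO; inhibition shows as a rise in luminescence from relieved DAX1 repression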
Target sequence (P51843 207-470 limits assumed): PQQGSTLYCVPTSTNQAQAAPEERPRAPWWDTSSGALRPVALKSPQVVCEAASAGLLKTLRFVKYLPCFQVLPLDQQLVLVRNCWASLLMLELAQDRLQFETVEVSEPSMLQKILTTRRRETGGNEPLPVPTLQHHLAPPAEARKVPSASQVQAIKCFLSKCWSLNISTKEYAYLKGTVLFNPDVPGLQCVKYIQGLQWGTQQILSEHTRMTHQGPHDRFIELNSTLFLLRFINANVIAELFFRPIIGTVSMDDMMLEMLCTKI
LXR ag: LXR agonists, Gal4 luciferase reporter, confirmation, counter-screen for hcDAF-12 agonist project, cell-based, luminescence, HEK293, H. contortus campaign | HEK293 Gal4-LXR tk-luc reporter, 24 h; normalized: DMSO 0%, positive control 100% | AID 743027, 2013 | 3,400 tested, under 10 active | activation, % at 6.8 µM | shares compounds with hcDAF12 agonist;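 active = mean percent activation of the reporter above a cutoff set as the average over tested compounds plus their standard deviation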
Target sequence (P55055 whole entry, looked up, the tested form may be a part): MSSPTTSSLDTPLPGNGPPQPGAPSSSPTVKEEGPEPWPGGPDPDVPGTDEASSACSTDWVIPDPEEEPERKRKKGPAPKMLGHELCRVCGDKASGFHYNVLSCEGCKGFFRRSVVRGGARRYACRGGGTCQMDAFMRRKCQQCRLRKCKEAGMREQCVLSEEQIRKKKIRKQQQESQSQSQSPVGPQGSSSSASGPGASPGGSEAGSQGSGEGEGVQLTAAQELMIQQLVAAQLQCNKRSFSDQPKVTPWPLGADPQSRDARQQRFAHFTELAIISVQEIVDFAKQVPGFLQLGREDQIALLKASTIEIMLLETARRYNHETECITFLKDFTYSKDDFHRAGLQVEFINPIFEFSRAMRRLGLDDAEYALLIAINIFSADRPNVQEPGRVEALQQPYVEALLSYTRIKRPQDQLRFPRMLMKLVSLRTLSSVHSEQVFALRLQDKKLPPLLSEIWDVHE
hcDAF12 ag: H. contortus DAF-12 receptor agonists, confirmation, cell-based, luminescence, HEK293, lit1-tk-luc, triplicate; shares compounds with hcDAF12 agonist; HEK293 hcDAF-12 lit1-tk-luc reporter; % of Δ7-dafachronic acid response; activation, % at 6.8 µM; hit rate 61% among 3,400; AID 743032, 2013;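 active = mean activation across triplicate tests above the threshold derived from the earlier primary screen, cut at about 5.5% in these data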;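 note: 0% = DMSO only wells and 100% = 3 µM Δ7-dafachronic acid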
hgDAF12 conf: H. glycines DAF-12 receptor agonists, confirmation, cell-based, luminescence, HEK293, GAL4-LBD fusion; HEK293 GAL4-hgDAF12 luciferase reporter, agonist mode; percent of butyrate response; shares compounds with hgDAF-12 ag; hit rate 80% among 3,300; activation, % at 6.8 µM;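 active = mean activation over triplicate wells above the hit cutoff derived from the earlier primary screen, cut at about 11% in these data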;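 note: 0% = DMSO low control and 100% = 2 mM sodium butyrate high control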
LXR ag 2: LXR agonists, Gal4 luciferase reporter, confirmation, counter-screen for hgDAF-12 agonist project, cell-based, luminescence, HEK293, H. glycines campaign; activation, % at 6.8 µM; shares compounds with hgDAF-12 ag; 3,300 tested, under 10 active; AID 743051, 2013; 24 h;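 active = mean activation of the triplicate above a set limit carried over from the primary screen, none filed active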
Numbers without * were called inactive; / = no result given. Only some compounds are listed: those with a hit (about 4.1% of all), similar ones and a draw of the others.

SMILES	hgDAF-12 ag	hcDAF12 agonist	DAX1 inh-1	ssDAF12 agonist	DAX1 inh-2	LXR ag	hcDAF12 ag	hgDAF12 conf	LXR ag 2
O=C1C2C3C=CC(C3)C2C(=O)N1c1ccccc1OS(=O)(=O)c1ccccc1 (configuration not stated)	-1.7	-2.5	0.1	-1.1	-1.3	/	/	/	/
N#CC(=C1CCCC1)c1nc(-c2ccccc2)cs1	17.4*	7.5*	2.2	1.7*	5.2*	1.3	6.0*	21.1*	0.8
FC(F)(F)c1ccccc1CN1CCCc2nc(-c3ccccc3)ccc21	0.2	0.5	1.1	-0.9	/	/	/	/	/
Cc1ccc(C(=O)Nc2nnc(-c3ccco3)o2)cc1	13.6*	5.0	2.5	-0.5	-1.6	/	/	10.2	0.3
CC(=O)Nc1sc2c(c1C(N)=O)CCC2	-0.4	1.2	0.1	-0.8	-0.3	/	/	/	/
CCc1ccc(NC(=O)c2cccc(C(=O)Nc3ccc(CC)cc3)n2)cc1	1.0	3.3	-0.4	-1.1	-1.6	/	/	/	/
CCCN1C(=O)c2ccc(C(=O)Nc3nccs3)cc2C1=O	-0.5	-0.6	0.2	-1.6	-0.3	/	/	/	/
O=C(/C(C=Nc1cc2c(oc1=O)CCCC2=O)=C(\O)c1ccccc1)c1ccccc1	13.6*	2.8	1.7	-0.5	3.2	/	/	6.1	0.2
Cc1ccc(NC(=O)NCc2ccco2)cc1[N+](=O)[O-]	4.9	-2.3	0.2	-1.8	/	/	/	/	/
CC[n+]1c(C)cc(C)n1-c1ccccc1	1.7	0.9	-0.6	-0.8	1.4	/	/	/	/
COc1ccc(-c2nc3ccccn3c2Cl)cc1	14.1*	15.0*	2.5	3.2*	-0.5	1.7	18.6*	24.0*	1.2
Cc1ccccc1C1=NC(c2ccc(F)cc2F)ON1 (configuration not stated)	1.8	-0.7	0.0	-0.9	0.4	/	/	/	/
COc1cc(/C=N/O)ccc1OCc1ccccc1Cl	14.1*	5.2	2.3	0.2	1.1	/	/	16.4*	0.8
COc1ccc(-c2cc(-c3ccc(C)cc3)n[nH]2)c(O)c1	13.1*	6.9*	3.6	0.4	5.8*	1.0	2.4	/	/
Cc1ccc2c(N)c(C#N)sc2n1	3.1	0.2	0.0	-0.3	0.4	/	/	/	/
CC(=O)N1CCN2C(=O)C1CCCC(=O)c1cc(C(C)C)ccc12 (configuration not stated)	-2.5	-1.3	0.6	-1.5	1.4	/	/	/	/
COc1ccccc1C(CNC(=O)C(CCSC)NS(=O)(=O)c1ccccc1F)N1CCCC1 (configuration not stated)	0.5	-2.0	-1.6	-1.1	0.1	/	/	/	/
COc1ccc2c(c1)CC/C(=C/c1ccco1)C2=O	15.6*	8.6*	4.2*	0.2	2.3	1.9	6.2*	15.7*	0.9
O=C(Nc1ccccc1O)c1c(O)c2c([nH]c1=O)CCCC2	19.0*	8.0*	2.8	1.5*	5.0*	1.0	6.9*	16.1*	0.8
CN1CCSc2ccc(C(=O)Nc3cc(F)ccc3F)cc21	19.7*	7.2*	4.3*	1.1*	9.5*	1.5	4.0	17.9*	0.9
CC(C(=O)NCc1ccc(F)cc1)n1ccc2cc(S(=O)(=O)N3CCCC3)ccc21 (configuration not stated)	-0.2	-1.1	-0.3	-1.6	-0.1	/	/	/	/
CCC1=Nc2ccccc2NC2=C1C(=O)CCC2	13.7*	15.1*	3.5	2.6*	1.9	0.0	7.9*	10.3	0.4
O=C(N/N=C/c1cccs1)c1n[nH]c2c1CCC2	14.0*	7.1*	0.9	1.8*	1.5	1.4	2.8	14.5*	0.8
CCOC(=O)C1=C(C)NC2=C(C(=O)CC(c3cccs3)C2)C1c1cccs1 (configuration not stated)	-3.1	-1.3	-2.4	-1.2	-0.3	/	/	/	/
CCCS(=O)(=O)n1nc(-c2ccccc2)cc1N	0.8	9.9*	0.8	-1.3	-0.4	-0.1	2.0	/	/
SMILES	hgDAF-12 ag	hcDAF12 agonist	DAX1 inh-1	ssDAF12 agonist	DAX1 inh-2	LXR ag	hcDAF12 ag	hgDAF12 conf	LXR ag 2
O=C(CSc1ncccn1)N/N=C/c1ccccc1[N+](=O)[O-]	-2.6	0.1	0.2	-1.0	-1.3	/	/	/	/
Cc1ccnc(NC(=O)C2COc3ccccc3O2)c1 (configuration not stated)	13.7*	3.2	3.8*	0.2	2.9	/	/	16.9*	0.8
O=C1NCCN1c1ccccc1	1.9	-0.5	-0.8	-0.6	3.9	/	/	/	/
Cc1ccc2oc(-c3ccccc3)c(C(=O)O)c(=O)c2c1	18.4*	6.7*	2.9	0.1	1.7	0.6	6.1*	18.4*	0.8
COc1ccc(-c2cc3ccc(OC)cc3cn2)cc1	20.8*	9.9*	4.2*	1.1*	0.5	1.8	11.7*	17.6*	1.1
Cc1ccc(-c2nnc(-c3ccccc3Br)o2)cc1	19.6*	14.8*	2.9	1.8*	3.7	1.4	10.1*	19.9*	1.3
Cc1csc(NC(=O)c2cc3c(s2)CCC3)n1	17.2*	7.4*	2.7	0.8	-1.4	1.6	9.0*	17.6*	1.0
CC(C)Sc1nc2c([nH]c3ccccc32)c(=O)n1C	-0.2	11.1*	0.5	1.0*	0.4	0.0	7.1*	/	/
ClCc1csc(-c2ccc(Cl)cc2)n1	1.4	-0.2	0.0	-0.6	0.1	/	/	/	/
Cc1ccc2nc(-c3ccc(NC(=S)NC(=O)CC(C)C)cc3)sc2c1	6.3	1.1	1.0	-0.1	3.4	/	/	/	/
O=C(C=Cc1cccs1)c1cccs1	4.6	-0.7	-0.5	-0.4	0.3	/	/	/	/
COC(=O)c1sccc1N/N=C/c1cccc(OC)c1O	19.1*	11.8*	3.0	1.3*	-2.1	1.6	9.0*	24.5*	1.2

From PubChem
